Assay [1] addresses Rap guanine nucleotide exchange factor 3 (Homo sapiens) (UniProt O95398). In words: Confirmatory qHTS for antagonist of cAMP-regulated guanine nucleotide exchange factor 3 (EPAC1) (AID 1645880).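 For activity, negative = inhibition: plate controls were DMSO only for no effect and full effect of the ATA control for full effect.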 Note: nearly all actives have a fitted effect of over 55% in size. Note: potency is the fitted concentration of half-maximal effect. As to conditions: EPAC1 Rap1B-BODIPY-GDP exchange, fluorescence; activity, negative = inhibition: at 115 µM (top of the series). The procedure, abridged:
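Released BODIPY-GDP fluoresces less than Rap1-bound BODIPY-GDP; the signal is followed at 480/540 nm at 5-min intervals over 30 min, after 5 min at room temperature. Reactions contain 100 nM EPAC1, 250 nM RAP1B-BODIPY-GDP and 50 uM GDP; results are normalized to ATA and DMSO.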

The target is the same in assay [2]. The experiment in a line: Confirmatory qHTS for agonist of cAMP-regulated guanine nucleotide exchange factor 3 (EPAC1) (AID 1645881; note: nearly all actives have a fitted effect of over 75% in size; note: potency is the fitted concentration of half-maximal effect;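 for activation: EPAC1 catalysed release of BODIPY-GDP from Rap1B seen as fluorescence loss; 100% = effect of cAMP agonist control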). (Quantitative high-throughput screening tests each substance at several concentrations.)
For assay [3], the target named is Rap guanine nucleotide exchange factor 4 (Homo sapiens) (UniProt Q8WZA2). In words: Confirmatory qHTS for agonist of cAMP-regulated guanine nucleotide exchange factor 4 (EPAC2) (AID 1645884). For activation: % is set by controls: 0 for no effect and ±100 for the full control effect.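 Note: nucleotide exchange releases bodipy-GDP from Rap1 and this lowers its fluorescence; nearly all actives have a fitted effect of over 65% in size.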 Note: potency is the fitted concentration of half-maximal effect.
Assay [4] shares this target. The experiment in a line: Confirmatory qHTS for antagonist of cAMP-regulated guanine nucleotide exchange factor 4 (EPAC2) (AID 1645885). For activity change, negative = inhibition: % is set by controls: 0 for no effect and ±100 for the full control effect. Note: nearly all actives have a fitted effect of over 25% in size. Note: potency is the fitted concentration of half-maximal effect.
Assay [5] addresses Rap guanine nucleotide exchange factor 3 (Homo sapiens) (UniProt O95398). The experiment in a line: Counterscreen qHTS for antagonist of cAMP-regulated guanine nucleotide exchange factor 3 (EPAC1) (AID 1645888). Note: % of control where 0% means no effect. The procedure, abridged:
(§1)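 Measured: fluorescence of BODIPY-GDP bound to Rap1B, which falls as exchange proceeds. Conditions include 50 uM competing GDP, 5 and 30 min reads, and a later cAMP challenge for antagonist detection.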
A general note: Counterscreens check selectivity or assay interference.

The target is the same in assay [6]. In words: Counterscreen qHTS for agonist of cAMP-regulated guanine nucleotide exchange factor 3 (EPAC1) (AID 1645889). For activation: % of control where 0% means no effect. Note: nearly all actives have a fitted effect of over 40% in size. Note: potency is the fitted concentration of half-maximal effect. In short, it runs like this:
as §1

Inconclusive results are not listed. Values without a mark were called inactive. Calls of active or inactive are those of the source. Calls come from the whole dose curve; as a rule, active = well fitted curve in the direction sought with a large enough effect; inconclusive = small, poorly fitted or top-dose-only effect, or another doubt; inactive = no such curve, though single readings can be large; an effect the other way counts as inactive or inconclusive.

Sequence of Rap guanine nucleotide exchange factor 3 (Homo sapiens) (O95398 whole entry, looked up): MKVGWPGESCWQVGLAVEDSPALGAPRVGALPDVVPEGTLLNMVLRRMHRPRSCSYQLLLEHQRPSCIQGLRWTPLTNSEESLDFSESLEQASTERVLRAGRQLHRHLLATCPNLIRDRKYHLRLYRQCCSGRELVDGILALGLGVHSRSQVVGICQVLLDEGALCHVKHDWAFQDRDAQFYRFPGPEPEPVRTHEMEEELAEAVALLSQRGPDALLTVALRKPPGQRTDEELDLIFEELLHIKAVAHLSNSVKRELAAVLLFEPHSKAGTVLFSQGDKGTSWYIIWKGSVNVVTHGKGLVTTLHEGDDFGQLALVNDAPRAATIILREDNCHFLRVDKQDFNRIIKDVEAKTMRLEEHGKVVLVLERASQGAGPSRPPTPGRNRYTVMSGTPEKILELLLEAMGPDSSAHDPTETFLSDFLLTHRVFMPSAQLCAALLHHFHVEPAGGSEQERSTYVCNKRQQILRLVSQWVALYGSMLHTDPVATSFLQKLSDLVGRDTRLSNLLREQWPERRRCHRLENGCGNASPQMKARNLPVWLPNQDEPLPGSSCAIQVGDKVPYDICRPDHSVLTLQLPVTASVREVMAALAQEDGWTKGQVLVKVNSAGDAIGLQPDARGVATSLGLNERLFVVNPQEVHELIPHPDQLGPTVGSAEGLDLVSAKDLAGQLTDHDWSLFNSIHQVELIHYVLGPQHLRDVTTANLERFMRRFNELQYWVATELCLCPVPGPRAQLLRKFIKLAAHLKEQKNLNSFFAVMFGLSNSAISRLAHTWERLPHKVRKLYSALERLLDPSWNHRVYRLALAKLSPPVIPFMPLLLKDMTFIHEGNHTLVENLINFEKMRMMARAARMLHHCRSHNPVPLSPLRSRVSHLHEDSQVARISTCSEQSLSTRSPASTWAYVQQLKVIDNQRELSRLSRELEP
Sequence of Rap guanine nucleotide exchange factor 4 (Homo sapiens) (Q8WZA2 whole entry, looked up): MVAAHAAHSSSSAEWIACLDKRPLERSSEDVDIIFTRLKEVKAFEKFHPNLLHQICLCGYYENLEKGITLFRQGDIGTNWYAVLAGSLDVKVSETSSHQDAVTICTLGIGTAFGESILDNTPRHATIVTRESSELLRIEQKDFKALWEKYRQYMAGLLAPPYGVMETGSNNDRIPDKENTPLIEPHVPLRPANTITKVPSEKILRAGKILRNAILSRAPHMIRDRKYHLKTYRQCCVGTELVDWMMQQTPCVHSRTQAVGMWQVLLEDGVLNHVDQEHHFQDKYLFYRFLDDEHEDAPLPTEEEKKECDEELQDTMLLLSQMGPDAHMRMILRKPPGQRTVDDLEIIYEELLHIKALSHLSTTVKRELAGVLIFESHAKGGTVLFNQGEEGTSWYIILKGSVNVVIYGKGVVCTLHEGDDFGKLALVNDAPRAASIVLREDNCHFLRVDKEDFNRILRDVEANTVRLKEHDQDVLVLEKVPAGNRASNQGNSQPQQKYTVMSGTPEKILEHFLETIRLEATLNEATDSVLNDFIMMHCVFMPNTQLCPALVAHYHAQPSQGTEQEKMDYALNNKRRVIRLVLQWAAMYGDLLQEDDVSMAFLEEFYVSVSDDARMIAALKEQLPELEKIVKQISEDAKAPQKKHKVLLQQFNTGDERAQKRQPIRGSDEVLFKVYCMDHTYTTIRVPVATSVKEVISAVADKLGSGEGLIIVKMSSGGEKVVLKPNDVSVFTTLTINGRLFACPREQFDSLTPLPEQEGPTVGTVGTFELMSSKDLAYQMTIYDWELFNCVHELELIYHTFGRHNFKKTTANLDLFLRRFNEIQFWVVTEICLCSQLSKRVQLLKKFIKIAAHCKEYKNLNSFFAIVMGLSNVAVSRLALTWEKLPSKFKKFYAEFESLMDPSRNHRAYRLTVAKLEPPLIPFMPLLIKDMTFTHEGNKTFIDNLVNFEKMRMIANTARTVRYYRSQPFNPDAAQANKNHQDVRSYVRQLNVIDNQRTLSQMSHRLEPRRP

As to `Cn1cc([C@]2(O)C(=O)Nc3c(F)cccc32)c2ccccc21`, the Potency result in assay [1], in assay [2], in assay [3], in assay [4], in assay [5] and in assay [6] was “inactive” throughout.

For `CCCN1C(=O)c2[nH]nc(-c3cccc(OC)c3)c2C1c1ccccn1` (centres undefined), the Potency entry in assay [1], in assay [2], in assay [3], in assay [5] and in assay [6] was “inactive” each time. The outcome in assay [4] was “inactive [at 12.7 µM]”.

As for `CCOC(=O)c1c(-c2ccc(OC)cc2)csc1/N=C/C1=C(O)CCCC1=O`, the Potency entry in assay [1], in assay [2] and in assay [4] was “inactive” throughout. Also, the activation in assay [3] was 4.43% [at 17.1 µM, percent relative to cAMP agonist control]; in assay [6] it was 11.3% [at 30.8 µM]. Besides, the activity change, negative = inhibition in assay [5] is -7.43% [at 30.8 µM].

As to `CCc1ccccc1N(C)S(=O)(=O)c1ccc2[nH]cc(C(=O)N3CCc4ccccc43)c(=O)c2c1`, the Potency result in assay [1], in assay [2] and in assay [4] was “inactive” each time. The activation is -2.56% [at 17.1 µM, percent relative to cAMP agonist control] in assay [3] and 15.8% [at 30.8 µM] in assay [6]. For the same molecule, the activity change, negative = inhibition in assay [5] is -6.13% [at 30.8 µM].

Regarding `CCN(CC)c1ccc2cc(-c3nc(-c4cccs4)no3)c(=O)oc2c1`, the Potency entry in assay [1] and in assay [5] was “inactive” each time. For the same molecule, the Potency in assay [2] was 100 µM (active); in assay [3], 35.5 µM (active); in assay [4], 3.38 µM (active); in assay [6], 79.4 µM (active).

In the case of `COc1ccc(-c2cc(=O)oc3c(O)c(O)ccc23)cc1`, the Potency in assay [1] is 8.49 µM (active). Also, the Potency entry in assay [2], in assay [3], in assay [4], in assay [5] and in assay [6] was “inactive” in each case.

With `COc1cc(/C=C2\SC(=S)N(CC(=O)O)C2=O)ccc1OS(=O)(=O)c1ccc(C)cc1`, in assay [1], the Potency is 23.9 µM (active). For the same molecule, the Potency entry in assay [2], in assay [3], in assay [4], in assay [5] and in assay [6] was “inactive” throughout.

`COc1ccc(Cl)cc1-n1c(=S)sc2c(=O)[nH]c(SCC(=O)NCCC(C)C)nc21`: in assay [1], the Potency was 15.1 µM (active). In addition, the Potency result in assay [2], in assay [3], in assay [4], in assay [5] and in assay [6] was “inactive” in each case.

In the case of `Cc1ccc(-c2c3c(=O)n(C)c(=O)n(C)c3c3c(C(F)(F)F)nc4ccccc4n23)cc1`, the Potency result in assay [1], in assay [2], in assay [3], in assay [4], in assay [5] and in assay [6] was “inactive” in each case.

In the case of `Cc1cc(C)c2cccc(N)c2n1`, the Potency entry in assay [1], in assay [2] and in assay [4] was “inactive” in each case. For the same molecule, the activation in assay [3] was 3.77% [at 17.1 µM, percent relative to cAMP agonist control]; in assay [6], 7.96% [at 30.8 µM]. In addition, the activity change, negative = inhibition in assay [5] is 8.48% [at 30.8 µM].

As for `Cc1ccc(C(=O)N2CCN(c3ccccc3)CC2)cc1S(=O)(=O)N1CCOCC1`, the Potency entry in assay [1], in assay [2], in assay [3], in assay [4], in assay [5] and in assay [6] was “inactive” throughout.

As to `COc1ccccc1/C=C1\SC(=S)N(NS(=O)(=O)c2ccccc2)C1=O`, the Potency in assay [1] was 16.9 µM (active). The Potency result in assay [2], in assay [3], in assay [4], in assay [5] and in assay [6] was “inactive” throughout.

As to `CCc1nc2c(OCc3ccc(C(=O)N(C)C)cc3)cccn2c1N(C)C(=O)c1ccc(C)cc1`, the Potency result in assay [1], in assay [2] and in assay [4] was “inactive” throughout. Besides, the activation was 2.55% [at 17.1 µM, percent relative to cAMP agonist control] in assay [3] and 21.1% [at 30.8 µM] in assay [6]. Besides, the activity change, negative = inhibition in assay [5] is -28.5% [at 30.8 µM].

In the case of `CSc1ccc(CCNC(=O)c2csc3c2CCCCC3)cc1`, the Potency entry in assay [1], in assay [2], in assay [3], in assay [5] and in assay [6] was “inactive” each time. Further, the outcome in assay [4] is “inactive [at 12.7 µM]”.

As for `Cc1[nH]n(-c2ccccc2)c(=O)c1C(c1ccc(C(=O)O)cc1)c1c(C)[nH]n(-c2ccccc2)c1=O`, the Potency entry in assay [1], in assay [2], in assay [3], in assay [4] and in assay [5] was “inactive” each time. In addition, the Potency in assay [6] was 1.78 µM (active).

In the case of `O=C1/C(=C\c2ccc(O)c(O)c2)C(c2ccccc2)=NN1c1ccccc1`, in assay [1], the Potency is 16.9 µM (active). The Potency result in assay [2], in assay [3], in assay [4], in assay [5] and in assay [6] was “inactive” throughout.

For `COC(=O)/C(N=Nc1cccc(C(F)(F)F)c1)=C(\C)O`, the Potency result in assay [1], in assay [2] and in assay [4] was “inactive” each time. In addition, the activation in assay [3] was 10.2% [at 17.1 µM, percent relative to cAMP agonist control]; in assay [6], 22.5% [at 30.8 µM]. The activity change, negative = inhibition in assay [5] is -9.14% [at 30.8 µM].

As to `CCCCn1c(N)c(N(CCOC)C(=O)c2cccc(S(=O)(=O)N(C)c3ccc(C)cc3)c2)c(=O)[nH]c1=O`, the Potency entry in assay [1], in assay [2] and in assay [4] was “inactive” each time. The activation is -4.77% [at 17.1 µM, percent relative to cAMP agonist control] in assay [3] and 14.6% [at 30.8 µM] in assay [6]. For the same molecule, the activity change, negative = inhibition in assay [5] was 3.57% [at 30.8 µM].

As to `C=C1CCN(C(Cc2ccccc2)C(=O)OC)S(=O)(=O)c2ccc(F)cc21` (centres undefined), the Potency entry in assay [1], in assay [2] and in assay [4] was “inactive” throughout. Also, the activation is 11.5% [at 17.1 µM, percent relative to cAMP agonist control] in assay [3] and 14% [at 30.8 µM] in assay [6]. Further, the activity change, negative = inhibition in assay [5] was 2.02% [at 30.8 µM].
